In all, about 53,000 sequences went through this assay and about 3,700 (7%) were called active.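 How the source made its calls: active means gene knockdowns whose robust z-score for IL-1 alpha signal is at least 2 or at most -2, so actives lie on both sides; inactive means the rest.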 Shown is part of a subset that was picked to be rich in actives.

This assay in a line: Components of the Cytosolic LPS Sensing Pathway: Gene Identification via Genome-wide siRNA Screen.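 Further: robust z of the log signal after scaling to non-targeting control siRNA wells of the plate.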 The following applies: RAW264.7 macrophages, IL-1a HTRF, actives lie on both sides, screened at 100 nM (by protocol), cells primed 5 h with Pam3CSK4 first. A digest of the protocol:
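Cells (RAW264.7, 1×10^4 per well) were transfected with siRNA at 100 nM and cultured 48h at 37 degrees C. Pam3CSK4 was added for 5 hours; LipidA transfection followed for 24 hour. IL-1a was then measured by HTRF.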
Take GCGUGUAUACCAGCCUUACTT against Egfl7: the z-score was 0.0437 (inactive).

As for CCCGGGUCUUUGAUAUCUUTT against Evi5l, the z-score is 2.03 (active).

On to GGUUUUGCACAGCAUUGGUTT against Efna1, for which the z-score is -1.02 (inactive).

For the sequence GGUGUUCUGUAUCUUGUUCTT against Ndn, the z-score is 0.572 (inactive).

Regarding GGCAACAGCAUCCUACUCUTT against Olfr652, the z-score is -2.12 (active).

Turning to GCCACGUUCCCUUGAUCAUTT against Mx2, the z-score was 1.4 (inactive).

Take GCCCUCAUACCUACUAUGUTT against 4631405J19Rik: the z-score was 0.787 (inactive).

As for GGCAGUAUUGACUCCUACCTT against 6430548M08Rik, the z-score was -0.973 (inactive).

Turning to GGAGAAAAUAAGCUGGUAGTT against Slc35f1, the z-score was 3.42 (active).

For GGCUUGACCUGCGUCUUCATT against 1700001P01Rik, the z-score was 0.736 (inactive).

Regarding GGAACAACUCCUGUUCCCATT against Obscn, the z-score was 1.85 (inactive).

In the case of GGCAUUGUAACCCUUGUAATT against Zscan26, the z-score is -0.684 (inactive).

With GGAGUAGUAGCUGAAUUUGTT against Abcc3, the z-score is 0.317 (inactive).

GCUUCUGAUAGAUCAUAAGTT against Aoc3: the z-score is -0.276 (inactive).

CCAAAUGCUUAUCUCUACATT against Dock6: the z-score was 0.00388 (inactive).

As to GGCACUGUAAAUGUACUCATT against Rbak, the z-score was -2.54 (active).

Take GGAUCAUGUCAUCACAAAATT against Fzd3: the z-score was -0.319 (inactive).

For GGAUCUGGUACCCACCCAATT against Jak2, the z-score is -1.63 (inactive).

On to GCGGAAAAAUUACUUUCUUTT against Tas2r107, for which the z-score was -2 (inactive).

Consider GACUGCUUCCUUCUGACUGTT against Olfr399, for which the z-score is -0.575 (inactive).

Consider CCUACGAGUUUUGCAUUUATT against Slc25a51, for which the z-score was -2.46 (active).

Consider GCCUGGAUUAUAGGAUCACTT against Tmem208, for which the z-score was -1.45 (inactive).

CGUGUGCAAAGAAGCUAAATT against Mdm2: the z-score was 1 (inactive).

With GGUCAUCAAGCAGUGCUAUTT against Ncstn, the z-score was 4.32 (active).

On to GGCACAAUUUCUUUGAAUCTT against Ophn1, for which the z-score was 0.885 (inactive).

Turning to GGAAGUCGAGUUGAAAUCGTT against Rida, the z-score was 0.755 (inactive).

Turning to GGAAUCUUUAUCCACAUUCTT against Chst15, the z-score was 0.943 (inactive).

With GGACCAUAAAGUGUUACUATT against Tnrc6b, the z-score is 0.526 (inactive).

In the case of GCAGUGUCGCAUUACAUCGTT against Sec16a, the z-score was 3.45 (active).

Turning to CGGAUUAUUGGUUAGAAAUTT against C230013L11Rik, the z-score was 1.26 (inactive).

With GGACGUGACUCUCAUCAUCTT against Atp2b3, the z-score was 0.929 (inactive).

For the sequence GGAAUAGGGAGGUAACCAGTT against Olfr1394, the z-score is 0.0525 (inactive).

With CCUGAUCAUGUUGAAGGAATT against Ktn1, the z-score was 0.256 (inactive).

As to GCAUUUCCUAUAAUCGUUGTT against Olfr360, the z-score was 0.371 (inactive).

With GCAGAAAUUAACAAGUCUCTT against Kif2c, the z-score is 0.816 (inactive).

In the case of GCCACUCGGAGAUUUUUCATT against Slc15a4, the z-score is -0.6 (inactive).

As for GGACAAAAGAUUCUUCAUCTT against Map1b, the z-score was 2.93 (active).

For GCAUCCUACUUCUCAACUUTT against Ceacam12, the z-score was 0.328 (inactive).

For the sequence CCAUACACAACAUUCCAGATT against Slc39a11, the z-score is 0.0339 (inactive).

Take GGUUUUCAGUACAUCCUGGTT against Cryba4: the z-score was 0.183 (inactive).

On to GGACCACUACAUCAUAUACTT against Lcn4, for which the z-score was -1.17 (inactive).

In the case of GGUAAAGUUGCUUAAUUAGTT against Msl3l2, the z-score was 0.944 (inactive).

As for CCUACCAUAGCAACACUAUTT against Kcna2, the z-score is 3.14 (active).

Take CGACAGUUACUUGCCCAGATT against Rasgrp3: the z-score is -1.36 (inactive).

As to GCCAGAGUACCACAUUAGUTT against Pcdhga4, the z-score is 0.921 (inactive).

As to CGGAGUUGGGAUUUACCAGTT against Pdia5, the z-score was -0.594 (inactive).

On to GCAUACCUAGGAAAAAACUTT against Ednra, for which the z-score was 0.524 (inactive).

With CCCUUUCAUUGUGCAUUAATT against Hdhd2, the z-score is -2.22 (active).

With GCUAGAUAUCCGGAACCAATT against Ndufv3, the z-score is -0.752 (inactive).

On to CGCACAUGAAGCCACAUAUTT against Plekhb1, for which the z-score is -0.176 (inactive).

Regarding GGAAUAUCAGAAUACCAUCTT against Cnpy4, the z-score is 0.89 (inactive).

As for GGUGCUUAUACUUCUUUGUTT against Sgcz, the z-score is -2.42 (active).

As to GGAAAUAUGAUAGAAUGCCTT against Pramel32, the z-score is 0.17 (inactive).

Take CGGCAUGUCCUUCAUCGCUTT against Proser2: the z-score was -2.89 (active).

With GGCAGAUGUAUGAAAUCUUTT against Fancc, the z-score was -0.196 (inactive).

Regarding GGCUUAUGACGAAUUAGUCTT against Ubn2, the z-score is 0.274 (inactive).

For GGAGAUUCUGUAGGUUAUUTT against Lrat, the z-score was 0.0632 (inactive).

On to GGUGAUGGCUGUUCCUUUCTT against Zdhhc2, for which the z-score was 0.533 (inactive).

With CCUGCAUUAUUUAUGAAAGTT against Mfap3l, the z-score was -0.449 (inactive).

Consider CCCUCGUCUGAAAUGGAAATT against Nploc4, for which the z-score is -2.02 (active).

Take GCAAGAAGUAAUCAACUUUTT against Cnot9: the z-score was -0.997 (inactive).

For the sequence GGCCAAUCAAGAUAGCCACTT against Dnajc1, the z-score was 1.12 (inactive).

In the case of GCAAUAUUUCAGCACACUGTT against Txndc16, the z-score is -1.08 (inactive).

With GGAGACUUGCUAAAUGCCCTT against Fkbp7, the z-score was -0.0461 (inactive).

For GGGUCAUGUUUUUAAGAAGTT against Frrs1, the z-score was -1.28 (inactive).

Turning to CGGCCUUCAUCUGCCUUUUTT against Olfr1222, the z-score is 0.475 (inactive).

Consider GCAAGAGCAUGCUUACGGUTT against Ccl1, for which the z-score is -0.324 (inactive).

With GGAGGAACAUAUGCUCAGATT against Lce1e, the z-score was -2.99 (active).

As to CGUGGAUAAAGAUAACCCGTT against Znrd2, the z-score was -0.117 (inactive).

These data come from PubChem BioAssay AID1508600 (Functional Genomics Laboratory (NCATS/FGL), 2020).
